# From PubChem BioAssay (NCATS)
# Inconclusive results are not listed. A call without a number means that no potency is given here. Unmarked numbers belong to inactive results. Activity calls are given as the source filed them. The call rests on the fitted dose curve; in most records, active means well fitted curve in the direction sought with a large enough effect; inconclusive means small, poorly fitted or top-dose-only effect, or another doubt; inactive means no such curve, though single readings can be large; an effect the other way counts as inactive or inconclusive.
# Tests used:
# [1] = qHTS of pediatric cancer cell lines to identify multiple opportunities for drug repurposing: Primary screen for SJ-GBM2 cells (AID 1347091); further: potency means the concentration at half of the fitted maximal effect
# Procedure, shortened: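 Viability measured as metabolically active cells via CellTiter-Glo luminescence following 48 hours of compound exposure, 11-point dilutions in confirmatory testing. 500-1,000 cells/well plated 5 hours before dosing; controls were DMSO and 2.3 µM bortezomib.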
# [2] = qHTS of pediatric cancer cell lines to identify multiple opportunities for drug repurposing: Primary screen for A673 cells (AID 1347092); further: nearly all actives have a fitted effect of over 45% in size; further: potency means the concentration at half of the fitted maximal effect
# Procedure, shortened: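 Cell viability of A673 measured by CellTiter-Glo ATP luminescence after 48 hours compound exposure. Dilution series spanned 0.78 nM to 46 µM (MIPE, 11-point) or 0.59 nM to 46 µM (NPC, 8-point); bortezomib 2.3 uM positive control.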
# [3] = qHTS of pediatric cancer cell lines to identify multiple opportunities for drug repurposing: Primary screen for SK-N-MC cells (AID 1347093); further: potency means the concentration at half of the fitted maximal effect; on activity change, negative = cytotoxic: series mostly up to about 46 µM
# Procedure, shortened: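 Metabolically active cells were quantified by ATP-dependent luminescence (CellTiter-Glo, 15 min at room temperature) following 48 h treatment. Cells had been plated at 500-1,000 per well and settled for 5 h beforehand.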
# [4] = qHTS of pediatric cancer cell lines to identify multiple opportunities for drug repurposing: Primary screen for BT-37 cells (AID 1347094); further: potency means the concentration at half of the fitted maximal effect; on activity change, negative = cytotoxic: series mostly up to about 57 µM
# Procedure, shortened: (§1)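 Plated cells (500-1,000 per well, growth media) were allowed to settle for 5 hours, treated with compound dilutions for 48 hours, then lysed with CellTiter-Glo for 15 min at room temperature before luminescence reading.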
# [5] = qHTS of pediatric cancer cell lines to identify multiple opportunities for drug repurposing: Primary screen for NB-EBc1 cells (AID 1347095); further: potency means the concentration at half of the fitted maximal effect
# Procedure, shortened: as §1
# [6] = qHTS of pediatric cancer cell lines to identify multiple opportunities for drug repurposing: Primary screen for LAN-5 cells (AID 1347100); further: potency means the concentration at half of the fitted maximal effect
# Procedure, shortened: (§2)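 Viability after 48 h compound treatment at 37C, 500-1,000 cells/well, read as ATP luminescence with CellTiter-Glo. Primary screens used 11-point (MIPE, 0.78 nM-46 µM) or 8-point (NPC, 0.59 nM-46 µM) final concentrations; follow-up screens used 11-point dilutions.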
# [7] = qHTS of pediatric cancer cell lines to identify multiple opportunities for drug repurposing: Primary screen for SK-N-SH cells (AID 1347098); further: nearly all actives have a fitted effect of over 65% in size; further: potency means the concentration at half of the fitted maximal effect;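 on activity change, negative = cytotoxic: DMSO served as neutral control and bortezomib at 2.3 µM as positive control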
# Procedure, shortened: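 Cells (500-1,000/well) rested 5 h, then received compounds for 48 h; metabolically active cells were measured by CellTiter-Glo luminescence. Final concentrations spanned up to 46 µM (MIPE, 11-point) or 0.59 nM-46 µM (NPC, 8-point) in primary screens, 11-point in follow-ups.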
# [8] = qHTS of pediatric cancer cell lines to identify multiple opportunities for drug repurposing: Primary screen for NB1643 cells (AID 1347099); further: nearly all actives have a fitted effect of over 50% in size
# Procedure, shortened: as §1
# [9] = qHTS of pediatric cancer cell lines to identify multiple opportunities for drug repurposing: Primary screen for U-2 OS cells (AID 1347096); further: nearly all actives have a fitted effect of over 50% in size
# Procedure, shortened: as §2
# [10] = qHTS of pediatric cancer cell lines to identify multiple opportunities for drug repurposing: Primary screen for Saos-2 cells (AID 1347097); further: nearly all actives have a fitted effect of over 40% in size
# Procedure, shortened: as §1
structure (smiles),measurement,setting,value
CCCSc1ccc2nc(NC(=O)OC)[nH]c2c1,Potency,[1],0.422 µM (active)
same,Potency,[2],0.841 µM (active)
same,Potency,[3],0.841 µM (active)
same,Potency,[4],2.46 µM (active)
same,Potency,[5],0.266 µM (active)
same,Potency,[6],1.19 µM (active)
S=c1[nH]c2ccccc2s1,Potency,[1],inactive
same,Potency,[2],19.3 µM (active)
same,Potency,[4],inactive
same,Potency,[5],inactive
same,Potency,[7],inactive
same,Potency,[6],inactive
CCCCCCCCCCCC(=O)[O][Sn]([CH2]CCC)([CH2]CCC)[O]C(=O)CCCCCCCCCCC,Potency,[1],inactive
same,Potency,[2],inactive
same,Potency,[3],inactive
same,Potency,[4],inactive
same,Potency,[5],inactive
same,Potency,[7],inactive
same,Potency,[8],inactive
same,Potency,[6],inactive
O=C(O)/C=C\C(=O)O,Potency,[1],inactive
same,Potency,[2],inactive
same,Potency,[3],inactive
same,Potency,[4],inactive
same,Potency,[5],inactive
same,Potency,[9],inactive
same,Potency,[10],inactive
same,Potency,[7],inactive
same,Potency,[8],inactive
same,Potency,[6],inactive
CCCCCCOc1ccccc1C(N)=O,Potency,[1],inactive
same,Potency,[2],inactive
same,Potency,[4],inactive
same,Potency,[5],inactive
same,Potency,[10],inactive
same,Potency,[7],inactive
same,Potency,[8],inactive
same,Potency,[6],inactive
CN1CC(=O)N/C1=N/C(=O)Nc1cccc(Cl)c1,Potency,[1],inactive
same,Potency,[2],inactive
same,Potency,[3],inactive
same,Potency,[4],inactive
same,Potency,[5],inactive
same,Potency,[7],inactive
same,Potency,[8],inactive
same,Potency,[6],inactive
Cc1nc2ccccc2n1Cc1ccc(Cl)cc1,Potency,[1],inactive
same,Potency,[3],18.8 µM (active)
same,Potency,[9],inactive
C#C[C@]1(O)CC[C@H]2[C@@H]3CCc4cc(O)ccc4[C@H]3CC[C@@]21C,Potency,[2],26.6 µM (active)
same,Potency,[3],4.73 µM (active)
CN(C)c1ccc(N=NS(=O)(=O)O)cc1,Potency,[1],inactive
same,Potency,[4],inactive
same,Potency,[5],inactive
same,Potency,[7],inactive
Nc1ccc(C(=O)O)c(O)c1,Potency,[2],inactive
same,Potency,[3],inactive
same,Potency,[4],inactive
same,Potency,[5],inactive
same,Potency,[7],inactive
same,Potency,[8],inactive
same,Potency,[6],inactive
CCOC(=O)c1ccccc1O,Potency,[2],0.001 µM (active)
same,Potency,[3],inactive
same,Potency,[4],inactive
same,Potency,[5],inactive
same,Potency,[9],inactive
same,Potency,[10],inactive
same,Potency,[7],inactive
same,Potency,[8],inactive
same,Potency,[6],inactive
CCOc1ccc2nc(S(N)(=O)=O)sc2c1,Potency,[1],inactive
same,Potency,[5],inactive
same,Potency,[7],inactive
same,Potency,[8],inactive
same,Potency,[6],inactive
O=C(O)Cc1cccc(-c2cc(CCCCCCc3ccc(O[C@H]4O[C@H](CO)[C@@H](O)[C@H](O)[C@@H]4O)c(-c4cccc(CC(=O)O)c4)c3)ccc2O[C@H]2O[C@H](CO)[C@@H](O)[C@H](O)[C@@H]2O)c1,"activity change, negative = cytotoxic",[2],10.8% [at 0.597 µM]
same,"activity change, negative = cytotoxic",[3],-8.23% [at 0.597 µM]
same,"activity change, negative = cytotoxic",[4],12.8% [at 0.745 µM]
same,"activity change, negative = cytotoxic",[5],9.49% [at 0.597 µM]
same,"activity change, negative = cytotoxic",[7],-3.64% [at 0.741 µM]
same,"activity change, negative = cytotoxic",[8],1.92% [at 0.597 µM]
same,"activity change, negative = cytotoxic",[6],9.16% [at 0.597 µM]
Cc1c(N)c(=O)n(-c2ccccc2)n1C,Potency,[2],inactive
same,Potency,[3],inactive
same,Potency,[4],inactive
same,Potency,[5],inactive
same,Potency,[7],inactive
same,Potency,[8],inactive
same,Potency,[6],inactive
Cc1ccc(C(=O)c2ccc(CC(=O)O)n2C)cc1,Potency,[2],inactive
same,Potency,[3],inactive
same,Potency,[4],inactive
same,Potency,[5],inactive
same,Potency,[7],inactive
same,Potency,[8],inactive
same,Potency,[6],inactive
COC(=O)C1=C(C)NC(C)=C(C(=O)OCC(C)C)C1c1ccccc1[N+](=O)[O-] (stereo not drawn),Potency,[1],inactive
same,Potency,[10],inactive
Nc1c(CC(=O)O)cccc1C(=O)c1ccc(Br)cc1,Potency,[2],inactive
same,Potency,[3],inactive
same,Potency,[4],inactive
same,Potency,[5],inactive
same,Potency,[10],inactive
same,Potency,[7],inactive
same,Potency,[8],inactive
same,Potency,[6],inactive
Cc1[nH]cnc1CN1CCc2c(c3ccccc3n2C)C1=O,Potency,[2],inactive
same,Potency,[3],inactive
same,Potency,[4],inactive
same,Potency,[5],inactive
same,Potency,[9],inactive
same,Potency,[7],inactive
same,Potency,[8],inactive
same,Potency,[6],inactive
CN(C)CCn1nnnc1SCC1=C(C(=O)O)N2C(=O)[C@@H](NC(=O)Cc3csc(N)n3)[C@H]2SC1,Potency,[2],inactive
same,Potency,[3],inactive
same,Potency,[4],inactive
same,Potency,[5],inactive
same,Potency,[9],inactive
same,Potency,[10],inactive
same,Potency,[7],inactive
same,Potency,[8],inactive
same,Potency,[6],inactive
O=C(O)c1cc(O)c(O)c(O)c1,Potency,[1],inactive
same,Potency,[3],inactive
same,Potency,[4],inactive
same,Potency,[5],inactive
same,Potency,[7],inactive
same,Potency,[8],inactive
same,Potency,[6],inactive
C#CC1(O)CC[C@H]2[C@@H]3CCC4=CCCC[C@@H]4[C@H]3CC[C@@]21C (stereo partly drawn),Potency,[1],inactive
same,Potency,[4],inactive
same,Potency,[5],inactive
same,Potency,[7],24.4 µM (active)
same,Potency,[6],inactive
CC(C)(C)c1nnc(NS(=O)(=O)c2ccc(N)cc2)s1,Potency,[2],inactive
same,Potency,[3],inactive
same,Potency,[4],inactive
same,Potency,[5],inactive
same,Potency,[9],inactive
same,Potency,[7],inactive
same,Potency,[8],inactive
same,Potency,[6],inactive
CCCCCCCCCCCCOCCO,Potency,[2],inactive
same,Potency,[3],inactive
same,Potency,[4],inactive
same,Potency,[5],inactive
same,Potency,[9],inactive
same,Potency,[10],inactive
same,Potency,[7],inactive
same,Potency,[8],inactive
same,Potency,[6],inactive
CN(C)[C@@H]1C(=O)C(C(=O)NCN2CCCC2)=C(O)[C@@]2(O)C(=O)C3=C(O)c4c(O)cccc4[C@@](C)(O)C3C[C@@H]12 (stereo partly drawn),Potency,[2],inactive
same,Potency,[3],inactive
same,Potency,[4],inactive
same,Potency,[5],inactive
same,Potency,[10],inactive
same,Potency,[7],inactive
same,Potency,[8],inactive
same,Potency,[6],inactive
COc1cc(NC(C)CCCN)c2ncccc2c1 (stereo not drawn),Potency,[1],inactive
same,Potency,[7],17.2 µM (active)
same,Potency,[6],inactive
CC(C(=O)O)c1ccc(C(=O)c2ccccc2)s1 (stereo not drawn),Potency,[2],inactive
same,Potency,[3],inactive
same,Potency,[4],inactive
same,Potency,[5],inactive
same,Potency,[7],inactive
same,Potency,[8],inactive
same,Potency,[6],inactive
Cc1ccc2c(n1)Oc1ccc(C(C)C(=O)OCC(=O)N(C)C)cc1C2 (stereo not drawn),Potency,[2],inactive
same,Potency,[3],inactive
same,Potency,[4],inactive
same,Potency,[5],inactive
same,Potency,[7],inactive
same,Potency,[8],inactive
same,Potency,[6],inactive
